# HCV inhibitor – inhibitors of hepatitis C virus infection; Huh7.5.1 HCVcc-Cre infection, luciferase reporter, 44 h; Potency, µM (doses to about 41.8 µM), hits mostly inhibitors; 340,000 tested, 3.4% active; AID 651820; active = well fitted inhibition curve with a large enough effect; inconclusive = small, poorly fitted or top-dose-only effect, or another doubt; inactive = no such curve, though single readings can be large or run the other way
#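 A cell-based infection assay in which seeded cells (1,000 per well) receive test compound after 4 h, are inoculated with HCVcc-Cre at approximately 0.5 moi, and are incubated 44 h before luminescence detection.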
# SARS PLpro yeast – blocks SARS-CoV papain-like protease in a yeast assay | S. cerevisiae expressing SARS-CoV PLpro, growth rescue | Potency, µM (top dose mostly 32.9 µM), hits mostly activators | 330,000 tested, 0.19% active; calls by dose curve; note: nearly all actives have a fitted effect of over 55% in size
# HCMV inh – human cytomegalovirus inhibition; AID 1259415; HFF cells, HCMV-luciferase reporter, 72 h; hits give low values; activity change, negative = inhibition, % at 57.5 µM; 410,000 tested, 4.5% active; in the data active = activity change below about -60%; inconclusive = no clear call, values can overlap the other calls; inactive = above about -39%
#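 Compounds were evaluated in HFFs infected with an HCMV luciferase reporter virus (MOI 1 PFU/cell). Luciferase in lysates collected 72 h post infection served as the replication measure.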
# FMDV inh – antivirals against foot and mouth disease virus; AID 1159524; 410,000 tested, 1.2% active; Potency, µM (doses to about 57.9 µM), usual class: inhibitors; FMDV antiviral cell-based qHTS; calls by dose curve; tested in HEK293T cells; note: read-out not given here; nearly all actives have a fitted effect of over 45% in size
# LASV entry inh – blocks Lassa virus binding to or entry into cells. 300,000 tested, 1.2% active. Lassa virus pseudotype entry inhibition, cell reporter. Potency, µM (highest dose often 37.9 µM), usual class: inhibitors. AID 540256; calls by dose curve; tested in HEK293 cells; note: nearly all actives have a fitted effect of over 50% in size
# MARV entry inh – blocks Marburg virus binding to or entry into cells | Potency, µM (series often up to 37.8 µM), most hits filed as inhibitors | Marburg virus pseudotyped entry inhibition, cell reporter | AID 540276 | 300,000 tested, 1.8% active; calls by dose curve; tested in HEK293 cells
# Numbers stand for hits; – = inactive; ? = inconclusive; · = no result given; + = active, no number; ! = a repeat was not active. An excerpt weighted towards active compounds, which were near 8% of everything screened.
SMILES,HCV inhibitor,SARS PLpro yeast,HCMV inh,FMDV inh,LASV entry inh,MARV entry inh
CCCCOc1cccc(NC(=O)CSc2nnc(C)s2)c1,·,·,–,–,–,·
CC(CN1CCN(C)CC1)OC(=O)c1ccc(F)cc1 (stereo not given),–,–,-71.4,–,?,–
CC1=C(C(=O)Nc2ccccc2F)C(c2cccs2)NC(=S)N1 (stereo not given),–,–,–,–,–,–
COc1ccc(/C(C)=N/N2C(=O)c3ccccc3NC2c2ccc(O)c(OC)c2)cc1 (stereo not given),–,–,–,–,·,·
CCOC(=O)[C@]12Cc3c(cc(OC)c(OC)c3OC)[C@H]1N(CCC(=O)OC)C(=O)c1cc(OC)ccc12,·,·,-105.2,28.2µM,·,·
CC(=O)OC[C@H]1O[C@H](CC=NOC[C@@H](O)COCc2ccco2)C=C[C@H]1OC(C)=O,·,·,·,·,·,–
COC(=O)C1=C(C)NC(=O)/C1=C\c1cc(C)n(-c2c(C)cccc2C)c1C,?,–,-61.5,·,?,11.6µM
C=CCNC(=S)NN=C1CCCCCCC1,–,–,-113,–,–,–
COc1ccc(C(=O)NCC(c2cccs2)N2CCOCC2)cc1OC (stereo not given),–,–,–,–,·,·
Cn1cnc([N+](=O)[O-])c1S(=O)(=O)c1ccc(Cl)cc1,?,–,–,14.1µM,20µM,?
CCCCCC(=O)Nc1nc(C)c(-c2csc(Nc3ccc(Cl)cc3)n2)s1,–,–,?,–,·,·
C[C@H]1[C@@H](c2ccccc2)Oc2c(Cl)cccc2S(=O)(=O)N1Cc1ccc(Cl)cc1,·,·,·,·,–,·
CCOC(=O)c1cnc2ccc(OC)cc2c1NCCc1ccc(OC)c(OC)c1,5µM,–,?,18µM!,?,?
CCCCCN1C(=O)c2ccccc2[C@@]2(C(=O)OCC)Cc3cc(OC)ccc3[C@@H]12,·,·,-109.4,10µM,·,·
CCN1CCc2c(sc(NC(=O)c3ccc(S(=O)(=O)N4CCOCC4)cc3)c2C(=O)OC)C1,?,–,–,–,?,10µM
CCOC(=O)C1CCCN(C(=O)c2ccc3c(=O)n(Cc4ccccc4OC)c(=S)[nH]c3c2)C1 (stereo not given),?,–,-94,–,·,·
O=C(CSc1c2c(nc3ccc(Cl)cc13)CCCC2)N1CCN(c2cccc(Cl)c2)CC1,·,·,–,?,?,?
CN(C)CCNc1nc2sc3c(c2c(=O)n1CCc1ccccc1)CCCCC3,?,–,-98.9,–,·,·
O=C(NCCCN1CCOCC1)/C(=C/c1ccco1)NC(=O)c1ccccc1,–,–,–,–,–,–
CCOC(=O)C1=C(C)NC(=O)N[C@H]1c1ccc2c(c1)OCO2,·,·,·,·,·,–
CC(C)CO/N=C1\C[C@@H](O)[C@@H](O)[C@@H]2[C@@H]3C(=O)N(c4cccc(Oc5ccccc5)c4)C(=O)[C@@H]3CC[C@@H]12,·,·,·,·,·,–
CC(C)CNC(=O)N1c2ccccc2Sc2ccccc21,–,–,–,–,?,?
O=C(/C=C/c1cc(Br)ccc1F)OCC(=O)N1CCOCC1,–,–,–,–,·,·
Cc1c(C(=O)NCc2ccc(F)cc2)oc2ccc(S(=O)(=O)N3CCOCC3)cc12,?,–,?,?,·,?
CN(Cc1cnc2nc(N)nc(N)c2n1)c1ccc(C(=O)N[C@H](CCC(=O)O)C(=O)O)cc1,·,·,·,·,·,0.04µM
SMILES,HCV inhibitor,SARS PLpro yeast,HCMV inh,FMDV inh,LASV entry inh,MARV entry inh
COc1cccc(NS(=O)(=O)c2ccc3c(c2)CCCN3C(C)=O)c1,–,–,-60,·,–,–
O=C(NCc1ccco1)C1CCN(C(=O)c2ccc(Cl)cc2)CC1,–,–,–,–,·,·
Oc1ccc(NCc2ccc(OCc3ccccc3)cc2)cc1,–,–,-63!,–,?,?
Cc1ccc(C)c(OCC(=O)Nc2nc3ccc([N+](=O)[O-])cc3s2)c1C,11µM,–,-65,–,–,–
COc1ccc(C2=Nn3c(nnc3-c3ccccc3OC)SC2)cc1OC1CCOC1 (stereo not given),·,–,-90,–,·,·
O=C(Nc1cc(C(=O)Nc2ccc(S(=O)(=O)O)cc2S(=O)(=O)O)cc(C(=O)Nc2ccc(S(=O)(=O)O)cc2S(=O)(=O)O)c1)Nc1cc(C(=O)Nc2ccc(S(=O)(=O)O)cc2S(=O)(=O)O)cc(C(=O)Nc2ccc(S(=O)(=O)O)cc2S(=O)(=O)O)c1,·,·,·,–,·,12.6µM
Cc1ccc(/C=C/C(=O)c2c(C)cc(C)[nH]c2=O)cc1,?,–,-97.9,?,?,23.1µM
O=C(CNc1cccc2ccccc12)N/N=C/c1ccc([N+](=O)[O-])cc1,–,–,–,–,–,–
CCC(NC(=O)CCl)c1ccc(C)cc1 (stereo not given),–,–,-78,?,?,?
COC(=O)[C@@]1(Sc2ccc(OC)cc2)CC(=O)N(c2ccc(OC)cc2)[C@@H]1c1ccc(OC(C)C)c(OC)c1,·,·,–,·,·,·
COc1ccc(/C=C2\SC(=N)N(c3nccs3)C2=O)cc1OC,?,–,-93.7,?,–,?
COc1cccc(OCc2cc(C(=O)N(C)CCOc3ccc(C)cc3)no2)c1,11.2µM,–,–,–,·,·
O=C(CN1CCN(Cc2ccccc2)CC1)NCCc1ccccc1,–,–,–,–,–,?
Cc1coc2cc3oc(=O)c(CCC(=O)NCc4ccccn4)c(C)c3cc12,1µM,–,–,–,·,·
COc1ccc(CCNC(=O)CCCn2c(=O)c3ccccc3n(CC(=O)Nc3ccc(C)cc3Cl)c2=O)cc1OC,·,·,–,–,?,–
Cc1cc2c(cc1S(=O)(=O)NCc1ccc(F)cc1)OCCN2C,·,·,–,–,–,·
CNC(=O)N(O)C1N(/N=C/c2ccc(N(C)C)cc2)C(=S)SC1(C)C (stereo not given),–,–,–,–,·,·
Cc1ccc(S(=O)(=O)c2nnn3c2nc(N2CCOCC2)c2ccccc23)cc1,11.2µM,–,–,–,·,·
Cc1cc(C)c2cc(CN(CCCN(C)C)C(=S)NCc3ccccc3)c(=O)[nH]c2c1,10µM,–,–,–,?,?
CCCCOC(=O)Nc1ccc(S(=O)(=O)Nc2nc(C)cc(C)n2)cc1,–,–,–,–,–,–
CCN(CC)c1nc(NNC(=O)c2ccccc2)nc(N(CC)CC)n1,–,·,-70,–,–,–
Cc1ccc(Cl)cc1N1CCN(C(=O)CCNS(=O)(=O)c2ccc3c(c2)CCN3C(=O)C2CC2)CC1,·,·,–,?,–,·
C=Cn1cc[n+](CC(=O)c2ccc(Br)cc2)c1,–,–,–,–,·,·
COc1ccc2c3c(cccc13)C(=O)CC2,–,–,-70.8,–,–,–
Cc1ccc(C(=O)N/N=C/c2cc(C)n(-c3ccc(Br)cc3)c2C)cc1[N+](=O)[O-],20µM,–,–,–,–,?
SMILES,HCV inhibitor,SARS PLpro yeast,HCMV inh,FMDV inh,LASV entry inh,MARV entry inh
Cc1nc(NC(=O)CC(C)C)sc1-c1csc(Nc2ccc(Cl)cc2Cl)n1,–,–,?,–,·,·
CC(Cl)C(=O)N1c2ccccc2CCc2ccccc21 (stereo not given),–,–,–,–,·,·
COc1ccccc1N(CC1CO1)S(=O)(=O)c1ccccc1 (stereo not given),–,–,–,–,–,–
CC(=O)N1CCc2c(sc(NC(=O)c3ccc4c(c3)OCCO4)c2C#N)C1,2.8µM,–,–,–,·,·
FC(F)(F)c1cccc(-c2cc3c(Nc4ccncc4)nccc3[nH]2)c1,·,·,–,·,·,·
O=C(CSc1nc2ccc([N+](=O)[O-])cc2s1)NCC1CCCO1 (stereo not given),?,–,-71,–,–,–
